Measured values as given in PubChem BioAssay AID1285 (Columbia University Molecular Screening Center, 2008).
Out of some 190,000 compounds screened, about 1,600 (0.84%) were called active. What follows is part of a selection rich in actives, with near analogues and random picks from the rest. Unmarked numbers belong to inactive results.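 How the source made its calls: active means inhibition above a set limit, derived from the sample mean plus 3 SD (cut at about 45% in these data); inconclusive means one replicate passes the limit while the other fails; inactive means the rest.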

Assay: APP 5'UTR translational reporter suppression – APP 5'UTR luciferase, SH-SY5Y cells, primary screen (AID 1285)
Conditions: SH-SY5Y APP 5'UTR-luciferase reporter, luminescence; at 2 µM; active compounds read high

Row | Compound | inhibition
1 | Cc1cc(C(=O)OCC(=O)NCc2ccco2)c(C)n1-c1ccccc1 | 60.8% (active)
2 | COc1ccc(S(=O)(=O)N2CN(CCc3ccc(OC)c(OC)c3)c3nc4ccccc4nc32)cc1 | -3.7%
3 | O=c1c2c(nc3cc(-c4cccc(Cl)c4)[nH]n13)CCCC2 | -158%
4 | O=C(COc1cc(Cl)c(Cl)cc1Cl)NC(=O)NC1CCCC1 | 45.2% (active)
5 | O=[N+]([O-])c1cccc(Nc2c3ccccc3nc3ccccc23)c1 | 0.1%
6 | N#C/C(C(=O)N1CCOCC1)=C1/SC(Cc2ccc(F)cc2)C(=O)N1c1ccccc1 (stereo not given) | 56.6% (active)
7 | O=Cc1cn(Cc2ccccc2)nc1-c1cccnc1 | -9.8%
8 | CCOc1cc(N2CCOCC2)c(OCC)cc1NC(=O)C1=NN(c2cccc(C)c2)C(=O)CC1 | -5.2%
9 | CC(=O)Nc1ccc(NC(=O)COc2ncnc3ccccc23)cc1 | 0.3%
10 | Cc1c(Cl)c([N+](=O)[O-])nn1Cc1ccc(C(=O)N/N=C\c2cc(Cl)ccc2O)o1 | 68.5% (active)
11 | COc1ccc(Nc2cc(C)nc(-n3nc(C)cc3C)n2)cc1 | 92.8% (active)
12 | CC1CC(C)CN(C(=O)CSc2ccsc2[N+](=O)[O-])C1 (stereo not given) | -3.7%
13 | CCN(CC)C(=O)CS(=O)CC(=O)Nc1cc(OCCOC)c(Cl)cc1Cl (stereo not given) | -14%
14 | Cc1ccc(S(=O)(=O)N(C)c2ccc(OCC(=O)NC3=NCCS3)cc2)cc1 | -2.9%
15 | CCN(C(=O)CSc1nc2ccccc2n1CC)C1CCS(=O)(=O)C1 (stereo not given) | -8%
16 | Cc1c(Cl)c([N+](=O)[O-])nn1CCCC(=O)Nc1cc(Cl)ccc1Cl | -6.1%
17 | C/C=C/c1ccc(OCC(O)CN2CCCCCCC2)c(OC)c1 (stereo not given) | -39%
18 | S=c1[nH]nc(-c2cccnc2)n1/N=C/C(Cl)=C\c1ccccc1 | -36.5%
19 | O=C(Cc1cccs1)N(CC1CCCO1)C1(C(=O)NC2CCCCC2)CCCCC1 (stereo not given) | -11.4%
20 | CCCCCCCCCCOC(=O)C[N+](C)(C)CC1CCCCC1O (stereo not given) | -4.7%
21 | CCC(C)(C)NC(=O)C1c2ccccc2Oc2ccccc21 | -10.4%
22 | Cc1ccccc1NC(=S)Nc1cccc([N+](=O)[O-])c1 | 10.9%
23 | COc1ccc(C)c(Cn2c(-c3nonc3N)nc3ccccc32)c1 | 90.7% (active)
24 | CC(=O)Nc1nc(N(C)C)nc(N(C)C)n1 | 4.4%
25 | CC(C)(C)NC(=O)C(=O)NCc1ccncc1 | -1.4%
26 | CCOC(=O)c1c(C)[nH]c(C2=NNC(=NC(C)COC)SC2)c1C (stereo not given) | -102%
27 | CN1CCN(C(=O)CCc2nc(-c3ccc(Cl)cc3)no2)CC1 | 9.1%
28 | COc1cc(/C=C2\SC(=S)N(Nc3ncc(C(F)(F)F)cc3Cl)C2=O)cc(OC)c1OC | 0.7%
29 | C/C(=N\NC(=O)Cc1ccc(F)cc1)c1ccc(F)cc1 | 10.7%
30 | CCC(C)(C)c1ccc(Oc2ccc(NC(=O)COC(=O)C3=COCCO3)cc2)cc1 | 45.6% (active)
